# Data taken from PubChem BioAssay AID651789 (National Center for Advancing Translational Sciences (NCATS), 2012).
# Records with an inconclusive call do not appear. The source made the active and inactive calls. Calls follow the shape of the dose curve; as a rule, active = well fitted inhibition curve with a large enough effect; inconclusive = small, poorly fitted or top-dose-only effect; inactive = no such curve, though single readings can be large or run the other way.
# Test: Acumen qHTS Assay for Inhibitors of the mTORC1 Signaling Pathway in WT MEF Cells: Hit Validation; also: nearly all actives have a fitted effect of over 60% in size;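 as to activity change, negative = inhibition: phospho-rpS6 Ser235/236 immunofluorescence normalised to propidium iodide cell stain; percent of cells above a cutoff set by 7.5 nM rapamycin treated wells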
# Conditions: Acumen imaging; series mostly up to 37.3 µM; activity change, negative = inhibition: at the top concentration
# How it was run: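 Read-out is immunofluorescent phospho-rpS6 (Ser235/236) normalised to PI-stained cell number, reported as % active cells using a 7.5 nM rapamycin threshold. Cells: WT or Tsc2-/-, p53-/- MEFs, compound-exposed 24 h at 37C; PI count also tracks viability.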
# Potency is read from the fitted curve at half-maximal effect.
Compound,Potency,"activity change, negative = inhibition"
Cc1ccc(CS(=O)(=O)c2ncc(Cl)c(C(=O)Nc3nnc(C(C)C)s3)n2)cc1,11.7 µM (active),
CCS(=O)(=O)c1ncc(Cl)c(C(=O)N2CCN(c3ccc(OC)cc3)CC2)n1,10.4 µM (active),
COc1ccc(NC(=O)c2ccco2)cc1NC(=O)COc1ccccc1Cl,,-18.1% (inactive)
CC1CCCCN1c1nnc(NC(=O)Nc2ccccc2F)s1 (stereo unspecified),,-7.97% (inactive)
CC(=O)Nc1cccc(NC(=O)C(=O)NCCc2sc(-c3ccccc3)nc2C)c1,7.36 µM (active),
Cc1cc(C)c(/C=C2\C(=O)Nc3ccccc32)[nH]1,inactive,
CCCCCn1c(=N)n(CC(O)COc2cccc(C)c2)c2ccccc21 (stereo unspecified),4.14 µM (active),
Cc1ccc(S(=O)(=O)c2nnn3c2nc(NCc2cccs2)c2sccc23)cc1,,1.95% (inactive)
COc1ccc(S(=O)(=O)N(Cc2nc(-c3cccc(C)c3)no2)C2CCCCC2)cc1,,7.2% (inactive)
COC(=O)c1cc2sc(C)cc2n1Cc1ccccc1,,-15.3% (inactive)
COc1ccc(N(C)C(=O)c2cc(S(=O)(=O)N3CCc4ccccc43)cn2C)c(OC)c1,,31.5% (inactive)
